# Screening results: PubChem BioAssay, several laboratories
# Only some compounds are listed: those with a hit (about 3.7% of all), similar ones and a draw of the others.
# tim10-1 inh = growth inhibitors of tim10-1 mutant yeast, primary screen, luminescence, uHTS. 330,000 compounds, 2.2% hits. S. cerevisiae tim10-1 ts strain growth, BacTiter-Glo, 24 h. inhibition, % at 20 µM. AID 463190, 2010;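 active = inhibition of at least 40%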;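 note: mutant grown at 25 °C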
# tim23-1 inh = growth inhibitors of tim23-1 mutant yeast, primary screen, luminescence, uHTS; S. cerevisiae tim23-1 growth, BacTiter-Glo luminescence, 24 h; inhibition, % at 20 µM; AID 463212, 2010; 330,000 compounds, 1.3% hits;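 active = growth inhibition of the mutant yeast at or above 50%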;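 note: temperature-sensitive mutant grown at 25 °C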
# PfHsp90 set2 = growth inhibition of PfHsp90-expressing yeast, primary screen, antimalarial PfHsp90 inhibitor project, S. cerevisiae, BacTiter-Glo luminescence, single point, set 2; AID 504621, 2011; BacTiter-Glo ATP, 48 h; yeast lacking PDR1 and PDR3 efflux regulators; inhibition, % at 9.4 µM; 310,000 compounds, 0.32% hits;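 active = every replicate shows inhibition above about 80%, whatever the replicate mean, limit read from the data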
# NLRP3 yeast inh = NALP3 inflammasome inhibitors in reconstituted yeast, primary screen, luminescence, uHTS. Yeast reconstituted NLRP3/ASC/caspase-1, beta-gal luminescence, 24 h. inhibition, % at 10 µM. 330,000 compounds, 0.39% hits. AID 2825, 2010;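 active = inhibition of 50% or more; inactive = inhibition below 50%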
# TIM10 inh = growth inhibitors of isogenic TIM10 control yeast, primary screen, counter-screen for tim10-1 yeast inhibitor project, luminescence, uHTS; S. cerevisiae TIM10 strain growth, BacTiter-Glo luminescence, 24 h; 330,000 compounds, 1.4% hits; inhibition, % at 10 µM; AID 463195, 2010;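 active = inhibition of 40% or more at the single tested concentration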;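 note: wild-type TIM10 isogenic control strain grown at permissive 25 °C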
# tim23-1 confirm = tim23-1 mutant yeast growth inhibitors, confirmation, luminescence, single concentration; shares compounds with tim23-1 inh; S. cerevisiae tim23-1 growth, BacTiter-Glo luminescence, 24 h; inhibition, % at 20 µM; 4,400 compounds, 83% hits;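 active = inhibition above about 39% in either of two replicate wells at 20 µM, limit read from the data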;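 note: temperature-sensitive tim23-1 mutant grown at 25 °C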
# Hits are given with their value; - = inactive; . = no result given.
SMILES,tim10-1 inh,tim23-1 inh,PfHsp90 set2,NLRP3 yeast inh,TIM10 inh,tim23-1 confirm
O=C(Cn1c(-c2ccccc2)noc1=O)Nc1ccc(N2CCCCCC2)cc1,-,51.5,-,-,-,41.5
COC(=O)C1CC2(C(=O)OC)CC(C(=O)OC)(CC(C(=O)OC)C2=O)C1=O (stereo not drawn),.,.,-,.,.,.
C/C(=N\NC(=O)c1nnn(-c2nonc2N)c1CN(C)c1ccccc1)c1ccccn1,.,.,-,.,.,.
O=S1(=O)CCC(N=Cc2cc(Br)ccc2O)C1 (stereo not drawn),-,56,-,-,-,43
O=C1/C(=C\c2cccnc2)Sc2ccccc21,-,52.9,-,-,-,58.9
COc1cc(/C=C/c2ccc(O)cc2)cc(OC)c1,-,51,-,-,-,-
COCCN1C(=O)c2cc(C(=O)Nc3ccc(C)c(F)c3)ccc2C1Nc1ccc(C)c(F)c1 (stereo not drawn),-,-,-,-,-,.
CCOC(=O)N1CCN(C(=O)c2ccc(OC)cc2)CC1,-,-,-,-,-,.
O=C(COC(=O)c1ccc(Cl)nc1)NCCc1ccccc1,-,-,-,-,-,.
Cc1ccc2c(c1)/C(=C/c1ccccc1C)C(=O)N2,-,52.7,-,-,-,42.0
COc1ccc(S(=O)(=O)N2CCOC23CCN(S(=O)(=O)c2cc(F)ccc2F)CC3)cc1,-,53,-,-,-,-
COc1cc(/C=N/NC(=O)Nc2ccccc2)ccc1OC(C)=O,-,-,-,-,-,.
CN(C)c1cccc(C(=O)OCC(=O)Nc2ccccc2Cl)c1,-,-,-,-,-,.
Oc1ccc(-c2nc3ccccc3s2)cc1,-,69.4,-,-,-,63.9
Cc1ccc(-c2[nH]c(=S)[nH]c(=O)c2C#N)cc1,-,-,-,-,-,.
COc1ccc(C2/C=C\CN(CC(C)C)CC(=O)N2Cc2cccc(F)c2)cc1 (stereo not drawn),-,50.4,-,.,-,39.1
O=C(/C(=N\O)n1cncn1)c1ccc(Cl)cc1Cl,-,-,-,-,-,.
Cc1ccc(Cn2c(C(C)Nc3nc(-c4ccc(C)cc4)cs3)nc3cc(Cl)c(Cl)cc32)cc1 (stereo not drawn),-,-,-,-,-,.
O=C(Nc1cccc(NC(=O)c2cccs2)c1)c1ccc(Br)o1,-,60.7,-,-,-,71.7
COc1ccc(C/C(N)=N/OC(=O)C(c2ccccc2)c2ccccc2)cc1OC,-,-,-,-,-,.
CN(CCc1ccccc1)C(=O)c1ccc(NC(=O)Cc2ccc(NC(=O)C3CCCN(C(=O)C4CC4)C3)cc2)cc1 (stereo not drawn),.,.,-,.,.,.
CCOC(=O)C1CCCN(C(=S)Nc2ccc(Nc3ccccc3)cc2)C1 (stereo not drawn),-,52,-,-,-,41
Cc1cc(C(=O)NC2CCCc3c2cnn3-c2cccc(C)c2C)n(C)n1 (stereo not drawn),-,-,-,-,-,.
Cc1[nH]c2ccccc2c1C(c1ccccn1)N1CCCC1 (stereo not drawn),-,-,-,-,-,.
FC(F)(F)c1cc(CCN2CCNC[C@@H]2CC2CCCCC2)cc(C(F)(F)F)c1,-,64.8,-,-,-,48.0
SMILES,tim10-1 inh,tim23-1 inh,PfHsp90 set2,NLRP3 yeast inh,TIM10 inh,tim23-1 confirm
COc1ccccc1/C=c1\sc2nc(-c3ccco3)nn2c1=O,-,-,-,-,-,.
COc1ccc(N2CCN(c3nc4c(C)cccn4c(=O)c3C=C(C#N)C#N)CC2)cc1,-,-,-,-,-,.
Nc1c(N(Cc2ccco2)C(=O)c2ccc(Br)cc2)c(=O)[nH]c(=O)n1Cc1ccccc1,-,58.6,-,-,-,71.8
CCCc1[nH][nH]c(=O)c1C(c1ccc(Br)cc1)C(C#N)C#N (stereo not drawn),-,59.4,-,-,-,-
Cc1cccc(N2C(=O)CC(c3ccc(F)cc3)C3=C2COC3=O)c1 (stereo not drawn),-,-,.,-,-,.
COc1ccc(C2/C=C\CN(C(=O)c3ccccc3)CC(=O)N2Cc2cccc(F)c2)cc1 (stereo not drawn),-,58.8,-,.,-,42.2
Cc1sc2ncnc(SCC(=O)NCC3CCCO3)c2c1C (stereo not drawn),-,-,-,-,-,.
Cc1ccc(C)c(NC(=S)N2CCN(c3cccc(C(F)(F)F)c3)CC2)c1,-,-,-,-,-,.
Nc1c(N(Cc2ccco2)C(=O)c2ccc(Cl)cc2)c(=O)[nH]c(=O)n1Cc1ccccc1,-,59.7,.,-,-,65.6
O=S(=O)(c1ccc(Br)s1)N1CCN(c2ccccn2)CC1,-,57,-,-,-,-
O=C(N/N=C/c1ccc2cccnc2c1)c1ccco1,-,59.3,-,-,-,63.8
CCOc1cccc(C(=O)NC(=S)Nc2cccnc2)c1,-,-,-,-,-,.
Cc1nn(-c2ccc(F)cc2)c(C)c1NS(=O)(=O)c1ccc2ccccc2c1,-,65.6,-,-,-,60.4
CCOC(=O)CNC(=O)c1sc2ncnc(N3CCc4ccccc4C3)c2c1C,-,51,-,-,-,-
CCN(CC)S(=O)(=O)c1ccc(C(=O)NCC2(N3CCOCC3)CCCCC2)cc1,-,-,.,-,-,.
CC12c3ccccc3C(c3ccccc31)C1C(=O)N(c3ccncc3)C(=O)C12 (stereo not drawn),-,-,-,-,-,.
COc1cc(/C=C(\C#N)C(=O)N2CCc3ccccc32)ccc1O,-,55.3,-,-,-,59.6
CCN(CCCNC(=O)CCc1nc(-c2ccc(C)cc2)no1)c1cccc(C)c1,-,52,-,-,-,43
CC(=O)NC(c1ccccc1)c1cc(Cl)c2cccnc2c1O (stereo not drawn),-,55.5,106.5,-,-,67.0
Oc1c(Cl)cc(Cl)cc1C=Nc1ccccc1N1CCCC1,-,57,.,-,-,54
N=c1c2c(-c3ccccc3)c(-c3ccccc3)n(Cc3ccco3)c2ncn1CCCn1ccnc1,.,.,-,.,.,.
O=C(Nc1ccc2nc(-c3ccc(Br)o3)[nH]c2c1)c1cccs1,-,72.8,.,-,-,71.5
O=C(COc1ccc(Cl)cc1Cl)N/N=C/CCc1ccccc1,-,-,-,-,-,.
Cc1ccccc1Nc1nc2ccccc2s1,-,50,-,-,-,-
Cc1cccc(C)c1-n1cccc1/C=C1\SC(=S)N(c2cccc(C(=O)O)c2)C1=O,-,-,-,-,-,.
O=C1/C(=C\c2ccc(O)cc2)SC(=S)N1Cc1ccccc1,-,54.8,-,-,-,-
CC1CCCC(C)N1C(=O)c1ccc(S(=O)(=O)NCc2ccco2)cc1 (stereo not drawn),-,-,-,-,-,.
COc1cccc(Nc2nc(-c3ccc(O)cc3)cs2)c1,-,54,.,-,-,53
COC(=O)CC1=NN(c2ccccc2)C(=O)/C1=C\c1ccc(OC)cc1,-,-,-,-,-,.
